# Test results reported in PubChem BioAssay (NCATS).
# Inconclusive results are not listed. The source made the active and inactive calls. Calls follow the shape of the dose curve; as a rule, active = well fitted inhibition curve with a large enough effect; inconclusive = small, poorly fitted or top-dose-only effect; inactive = no such curve, though single readings can be large or run the other way.
# Assay: Primary qHTS for inhibitors of La Crosse Virus (LACV) - induced cell death in SH-SY5Y cells (AID 1508616);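 also: top concentration of the series differs between compounds; 0% = infected DMSO wells and 100% = uninfected DMSO wells; higher means more rescue of cells from virus-induced death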
# Conditions: SH-SY5Y LACV cytopathicity rescue, ATP luminescence, 6 d; series mostly up to 4.29 µM; activity change: at the top concentration
# In short: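 Luminescent ATP readout (ATPLite 1step, 5 min room temperature) measured rescue from LACV-induced death after 6 days of infection at 0.01 MOI; normalized to infected DMSO wells and uninfected DMSO wells.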
row,Compound,activity change
1,O=C1CC[C@H](C(=O)N2CCCCC2)N1,14.9% (inactive)
2,CCCC(CCC)(C(=O)OCC)C(=O)OCC,53.8% (inactive)
3,Cc1ccc2c(Cl)cc(Cl)c(O)c2n1,-7.24% (inactive)
4,N#Cc1cc(NC(=O)C(=O)O)c(Cl)c(NC(=O)C(=O)O)c1,-4.24% (inactive)
5,O=C(CCCl)NCc1ccccc1,-9.97% (inactive)
6,C=CCOc1cc(Cl)ccc1C(=O)NCCN(CC)CC,9.1% (inactive)
7,COc1cc(C=O)ccc1O,0.464% (inactive)
8,CCN1CCN(C(=O)N[C@@H](C(=O)N[C@@H]2C(=O)N3[C@@H]2SC(C)(C)[C@H]3C(=O)O)c2ccccc2)C(=O)C1=O,-4.62% (inactive)
9,Fc1ccc(C(c2ccc(F)cc2)N2CCNCC2)cc1,-2.75% (inactive)
10,CCOc1ncc(F)c(=O)[nH]1,-6.39% (inactive)
11,CC(COc1ccccc1)NN (stereo not drawn),-7.63% (inactive)
12,CC(C)=CCC/C(C)=C/CC/C(C)=C/CCC(=O)OC/C=C(\C)CCC=C(C)C,2.68% (inactive)
13,CCCCC(O)/C=C(C)/C=C/C=C/C(=O)N1CCCC1=O (stereo not drawn),13.6% (inactive)
14,CCCCCC[C@@H](CCC)C(=O)O,-5.16% (inactive)
15,CCO[C@H](Cc1ccc(OCCc2ccc(OS(C)(=O)=O)cc2)cc1)C(=O)O,-1.9% (inactive)
16,NC(=O)NS(=O)(=O)c1ccc(Cl)cc1,14.9% (inactive)
17,Nc1ccc(C(=O)OCC(O)CO)cc1 (stereo not drawn),60.9% (inactive)
18,CCOC(=O)C(O)c1ccccc1 (stereo not drawn),-7.39% (inactive)
19,CC(=O)c1ccc(O)c(C(N)=O)c1,21.9% (inactive)
20,Nc1nc(=O)n([C@@H]2O[C@H](CO)[C@@H](O)[C@@H]2F)cc1I,-26.7% (inactive)
21,C1=CC2C3C=CC(C3)C2C1 (stereo not drawn),6.78% [at 8.54 µM] (inactive)
22,Cc1cc(O)c(C)c(C)c1O,-5.36% (inactive)
23,CCCCOC(=O)CCCCCCCCC(=O)OCCCC,-9.42% (inactive)
